# Reference: PubChem BioAssay AID720569 (National Center for Advancing Translational Sciences (NCATS), 2013)
# The other results are listed elsewhere or left out. Records with an inconclusive call do not appear. Activity calls are given as the source filed them. Calls come from the whole dose curve; as a rule, active = well fitted inhibition curve with a large enough effect; inconclusive = small, poorly fitted or top-dose-only effect; inactive = no such curve, though single readings can be large or run the other way.
# Test system: pyruvate kinase (Trypanosoma brucei)
# Assay: qHTS of Trypanosoma Brucei Inhibitors: Confirmatory Assay for Cherry-picked Compounds; note: nearly all actives have a fitted effect of over 70% in size
# Details: recombinant TbPYK, Kinase-Glo ATP luminescence
# Excerpt: Members of the Trypanosomatidae family of parasitic protozoans cause a spectrum of diseases throughout the tropical and subtropical world. Sleeping sickness, caused by two subspecies of Trypanosoma brucei, is endemic to areas of sub-Saharan Africa, while Chagas' disease, a manifestation of Trypanosoma cruzi infection, is prevalent throughout Central and South America. In addition, many species of Leishmania are responsible for a range of cutaneous and visceral diseases, causing ulcers, destructive lesions and kalaazar, a lethal infection of the viscera. These diseases cause severe public health and economic burdens on populations that are often already caught in a tragic cycle of poverty, poor nutrition and disease. Collectively, parasites of the trypanosomatid family infect 30 million people worldwide (~500 million live in endemic areas), and account for ~130K deaths annually. Existing treatments have developed little in the past 50 years, and suffer from toxicity, poor efficacy and resistance; the goal of this project is to develop lead drugs that will be suitable for entry into pre-clinical trials. […] Glycolysis in axenically cultured T. cruzi, representing the intracellular pathogenic stage, is also essential for these parasites. {Engel, 1987} This project aims to discover and optimize selective inhibitors of the glycolytic enzyme pyruvate kinase (PYK) from Trypanosoma brucei, the parasite that causes sleeping sickness. […] Trypanosomatid PYKs show significant differences from their human counterparts including only 47-50% sequence identity and different allosteric and activation properties.{Callens, 1992} To this end, a qHTS was done against the MLSMR to discover inhibitors. NIH Molecular Libraries Probe Production Network [MLPCN] NIH Chemical Genomics Center [NCGC] Grant: MH095452 PI Name: Malcolm Walkinshaw, University of Edinburgh
# Two uL of TbPYK/substrate buffer (columns 1-3, 5-48) are dispensed into Greiner white solid bottom 1536-well assay plates; column 4 receives only TEA buffer as 0x TbPYK controls. Compounds are then transferred via Kalypsys pin tool equipped with 1536-pin array (10 nL slotted pins, V&P Scientific, San Diego, CA). Following addition of compound, 2 uL of ADP (130 uM final concentration, all columns) is added to initiate the reaction. The plates are then incubated at room temperature for 45 minutes. Kinase-Glo Plus reagent is added (3 uL) and plates incubated for 10 minutes, before being transferred to a ViewLux high-throughput CCD imager (PerkinElmer) wherein single end-point measurements of luminescence are acquired using a clear filter. All reagents are diluted in an assay buffer consisting of 50 mM TEA (pH 7.2), 100 mM KCl, 10 mM MgCl2, 0.05% BSA and 0.01% Tween-20. […]
# Potency is the fitted concentration of half-maximal effect.
row,Structure (SMILES),Potency
1,Cc1ccc2c(c1)=C/C(=C\c1c(O)[nH]c(=O)[nH]c1=O)C(=O)N=2,17.8 µM (active)
2,COc1ccc(N2C(=O)/C(=C/c3ccco3)C(=O)NC2=S)cc1,14.1 µM (active)
3,O=C(O)CCn1cc(C=C2C(=O)NC(=S)NC2=O)c(-c2cccc(Br)c2)n1,6.31 µM (active)
4,O=C1NC(=O)N(c2ccccc2)C(=O)/C1=C/c1ccc([N+](=O)[O-])s1,8.91 µM (active)
